# TDP1 cell noCPT = qHTS for Inhibitors of human tyrosyl-DNA phosphodiesterase 1 (TDP1): qHTS in cells in absence of CPT | Potency, µM (series often up to 46.2 µM), for the others: at the highest dose activity change, negative = growth inhibition, usual class: inhibitors | DT40 Tdp1-/- hTDP1 cells, no CPT, ATP luminescence, 48 h | 15% of 420,000 active | AID 686978, 2013; note: nearly all actives have a fitted effect of over 55% in size
#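 DT40 Tdp1-/-;hTDP1 cells, no CPT (DMSO vehicle only), 400 cells/well; compounds pin-transferred; ≥48 hr, 37 °C; CellTiter-Glo 30 min RT dark, luminescence read.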
# DT40 TDP1 CPT = growth inhibition of DT40 Tdp1-/-;hTDP1 cells with camptothecin (screen for TDP1 inhibitors); 12% of 420,000 active; Potency, µM (series often up to 46.2 µM), for inactives: at the highest dose activity change, negative = growth inhibition, usual class: inhibitors; AID 686979; chicken DT40 Tdp1-/-;hTDP1 cells + 20 nM CPT, ATP luminescence, 48 h; note: nearly all actives have a fitted effect of over 55% in size
#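 Cell growth measured by CellTiter-Glo luminescence after a minimum 48 h, 37 C compound exposure with 20 nM CPT in Tdp1-knockout DT40 cells stably expressing hTDP1, seeded 400/well; qHTS titration format.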
# GCN5L2 inh = GCN5L2 (KAT2A) acetyltransferase inhibition; Q92830; GCN5L2 HAT assay, ThioGlo1 CoA-SH fluorescence; Potency, µM (doses to about 58.9 µM), for the others: top-dose activity change, negative = inhibition, actives largely listed as inhibitors; 0.21% of 390,000 active
#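 qHTS, 1536-well. 20nM enzyme, pH 7.5 HEPES/EDTA/Tween-20 buffer; 15 min compound preinc., RT. Start: 75uM H3(1-25), 70uM AcCoA, 50uM ThioGlo1. Read Ex340/Em540 at t=0 (autofluorescence flag) and t=20 min.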
# TDP1 inh = blocks human tyrosyl-DNA phosphodiesterase 1. Q9NUW8. recombinant TDP1, AlphaScreen DNA substrate cleavage. Potency, µM (titrated, usually from 130 µM), inactives show at the top dose activity change, negative = inhibition, hits mostly inhibitors. 0.28% of 350,000 active. AID 485290; note: nearly all actives have a fitted effect of over 40% in size
#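 Steps: enzyme plus compound, 15 min RT; add biotin/phosphotyrosine-FITC oligonucleotide (15 nM final), react 5 min; add donor/acceptor beads (10 ug/ml final), 10 min; read AlphaScreen. Tdp1 at 1 nM final.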
# PLK1 PBD block = PLK1 (human) polo-box domain binding inhibition; Plk1 PBD binding of FITC phosphopeptide, fluorescence polarization; Potency, µM, inactives show max response, negative = inhibition, actives largely listed as inhibitors; 2.8% of 360,000 active; AID 720504; note: series mostly up to about 57 µM; nearly all actives have a fitted effect of over 65% in size
# Target sequence (P53350 whole entry, looked up, the tested form may be a part): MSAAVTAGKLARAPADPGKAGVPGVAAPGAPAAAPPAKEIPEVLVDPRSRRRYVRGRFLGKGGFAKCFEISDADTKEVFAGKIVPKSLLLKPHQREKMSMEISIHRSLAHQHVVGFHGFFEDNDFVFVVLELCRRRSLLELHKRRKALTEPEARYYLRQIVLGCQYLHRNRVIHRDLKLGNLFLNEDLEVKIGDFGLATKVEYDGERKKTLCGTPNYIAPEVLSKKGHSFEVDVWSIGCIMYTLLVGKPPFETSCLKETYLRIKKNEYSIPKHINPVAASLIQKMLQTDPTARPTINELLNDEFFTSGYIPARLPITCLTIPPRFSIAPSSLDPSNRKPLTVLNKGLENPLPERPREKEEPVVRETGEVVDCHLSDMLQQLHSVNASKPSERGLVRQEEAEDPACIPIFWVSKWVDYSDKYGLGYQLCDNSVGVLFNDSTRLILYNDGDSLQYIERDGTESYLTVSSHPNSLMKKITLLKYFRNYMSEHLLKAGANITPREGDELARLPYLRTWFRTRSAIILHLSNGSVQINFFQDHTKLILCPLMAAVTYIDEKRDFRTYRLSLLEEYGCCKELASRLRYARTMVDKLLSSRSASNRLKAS
# VDR inh = vitamin D3 receptor (human) inhibition. VDR-SRC2-3 peptide fluorescence polarization, 2 h. Potency, µM, inactives show max response, negative = inhibition, actives largely listed as inhibitors. 0.93% of 400,000 active. AID 504847
#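 Fluorescence polarization assay measuring small-molecule disruption of VDR binding to the coregulator peptide SRC2-3. Compounds were pin-transferred (23 nl) into the reagent mix and incubated 2 h at room temperature before reading.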
# * marks the source's active call; other numbers are inactive results; ? = inconclusive; · = no result shown; [ ] = dose if it differs, or a comment. A selection: hits, their analogues and other compounds. The true share with any hit is near 18%. Calls come from the whole dose curve; as a rule, active = well fitted curve in the direction sought with a large enough effect; inconclusive = small, poorly fitted or top-dose-only effect, or another doubt; inactive = no such curve, though single readings can be large; an effect the other way counts as inactive or inconclusive. % is set by controls: 0 for no effect and ±100 for the full control effect; potency is the fitted concentration of half-maximal effect.
SMILES,TDP1 cell noCPT,DT40 TDP1 CPT,GCN5L2 inh,TDP1 inh,PLK1 PBD block,VDR inh
O=c1[nH]c(C2CCN(S(=O)(=O)c3cccc(Cl)c3)CC2)nc2c1nnn2Cc1ccccc1,?,?,-14.5%,1.1%,-22.9%,-27.8%
O=C(NCc1cccnc1)c1cc2nc(-c3ccc4c(c3)OCO4)cc(C(F)(F)F)n2n1,-23.0%,0.7%,3.5%,3.7%,-20.9%,?
CC(NC(=O)c1cc2cc(Br)ccc2oc1=N)c1ccccc1 (centres undefined),16.4µM*,16.4µM*,1.5%,4.6%[56.1 µM],2.3%,-21.5%
COc1ccc(CN2CCOCCOCCN(Cc3ccc(OC)cc3)CCOCCOCC2)cc1,29.1µM*,?,-1.1%,0.0%,1.8%,-17.1%
O=C(c1cc(Cl)ccc1Cl)N1CCc2ccccc21,?,?,-14.4%,·,26.7µM*,?
Cc1nc2nc(NC(=O)c3ccc(C(C)(C)C)cc3)[nH]n2c(=O)c1Cc1ccccc1,3.4%,-0.4%,-1.1%,4.7%,·,5.9%
O=C(CCCN1C(=O)/C(=C\c2ccccc2)SC1=S)Nc1cccc(C(=O)O)c1,-18.2%,2.8%,-22.9%,11.5%,-28.5%,?
CC(C)(C)c1cc(C(F)(F)F)nc(SCCCNC(=O)c2ccco2)n1,20.6µM*,23.1µM*,-2.1%[0.501 µM],-2.2%,-4.5%,7.5%
COc1ccc(NC(=O)C2CCCN(S(=O)(=O)c3ccc4c(c3)CCCC(=O)N4)C2)c(OC)c1 (centres undefined),·,·,22.6%,6.3%,·,6.1%
Cn1cnc(S(=O)(=O)N2CCN(c3cccc(Cl)c3)CC2)c1,16.5%,-12.8%,-3.1%,-0.5%,-11.8%,8.9%
CC(=O)c1ccccc1Oc1ncnc(N)c1[N+](=O)[O-],16.2%,-12.3%,-16.9%,·,-2.6%,-0.2%
O=C(CCc1nnc2ccc(NCc3ccco3)nn12)Nc1ccccc1F,-27.9%,-22.6%,-9.2%,1.2%,-8.0%,-9.8%
COc1cc(OC)nc(Nc2nc(C(N)COCc3ccccc3)cs2)n1 (centres undefined),?,?,·,·,-2.8%,·
Cc1ccccc1OCC(=O)N/N=C/c1ccc([N+](=O)[O-])o1,8.2µM*,10.3µM*,-4.1%,?,?,-8.2%
O=C1NC[C@H](Cc2ccccc2)N(C[C@H]2CCCN2C[C@H](Cc2ccccc2)N2C[C@H](Cc3ccccc3)N(CC3CCCCC3)C(=O)C2=O)C1=O,?,20.6µM*,·,·,-9.7%,-10.6%
Cc1ccccc1Nc1nnc(-c2ccc(C)c(S(=O)(=O)N3CCOCC3)c2)c2ccccc12,16.4µM*,?,1.0%,0.4%[12.3 µM],·,-18.0%
CCCCC(=O)OCc1c(-c2ccccc2)ncc2ccccc12,-12.3%,4.9%,-7.8%,·,-0.5%,-27.0%
Cc1ccc(S(=O)(=O)N2CCOCC2)cc1C(=O)NC1CCSc2ccccc21 (centres undefined),-5.9%,-20.1%,-1.6%,3.3%,-11.9%,6.7%
